# Source: the supplement of paper PMC8728848
# This is one part of a sample in which the strongest signals are shown more often than they occur.
# Key:
# Experiment in all cases: glycan array binding signal (z-score within array); higher = stronger binding
# Settings in all cases: glycan notation: IUPAC condensed, linker removed
# [1] = target: GlcNAc(a1-4)Gal(b1-4)GalNAc
# Outline: (§1)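 Arrays were curated from the Consortium for Functional Glycomics database, 3228 in total, and kept only where the protein sequence was available. Binding is expressed as a within-array Z-score. This score was averaged across arrays of the same protein sequence at different concentrations or buffers and across linkers, and negative values can be read as non-binding.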
# [2] = target: GlcNAc(a1-4)Gal(b1-4)GlcNAc(b1-3)Gal(b1-4)GlcNAc(b1-3)Gal(b1-4)GlcNAc
# Outline: as §1
# [3] = target: GlcNAc(b1-2)[GlcNAc(b1-4)]Man(a1-3)[GlcNAc(b1-4)][GlcNAc(b1-2)[GlcNAc(b1-6)]Man(a1-6)]Man(b1-4)GlcNAc(b1-4)[Fuc(a1-6)]GlcNAc
# Outline: as §1
# [4] = target: GlcNAc(b1-2)[GlcNAc(b1-6)]Man(a1-6)[GlcNAc(b1-2)Man(a1-3)]Man(b1-4)GlcNAc(b1-4)[Fuc(a1-6)]GlcNAc
# Outline: as §1
# [5] = target: GlcNAc(b1-3)Gal(b1-4)GlcNAc(b1-3)Gal(b1-4)GlcNAc
# Outline: as §1
# [6] = target: GlcNAc(b1-3)Gal(b1-4)GlcNAc(b1-3)Gal(b1-4)GlcNAc(b1-2)Man(a1-3)[GlcNAc(b1-3)Gal(b1-4)GlcNAc(b1-3)Gal(b1-4)GlcNAc(b1-2)Man(a1-6)]Man(b1-4)GlcNAc(b1-4)[Fuc(a1-6)]GlcNAc
# Outline: as §1
# [7] = target: GlcNAc(b1-3)Gal(b1-4)GlcNAc(b1-3)Gal(b1-4)GlcNAc(b1-2)[GlcNAc(b1-3)Gal(b1-4)GlcNAc(b1-3)Gal(b1-4)GlcNAc(b1-6)]Man(a1-6)[GlcNAc(b1-3)Gal(b1-4)GlcNAc(b1-3)Gal(b1-4)GlcNAc(b1-2)Man(a1-3)]Man(b1-4)GlcNAc(b1-4)[Fuc(a1-6)]GlcNAc
# Outline: as §1
# [8] = target: GlcNAc(b1-4)GlcNAc(b1-4)GlcNAc(b1-4)GlcNAc(b1-4)GlcNAc
# Outline: as §1
# [9] = target: Man(a1-2)Man(a1-3)[Man(a1-2)Man(a1-6)]Man
# Outline: as §1
# [10] = target: Man(a1-2)Man(a1-3)[Man(a1-2)Man(a1-6)]Man(a1-6)[Man(a1-2)Man(a1-2)Man(a1-3)]Man
# Outline: as §1
# [11] = target: Man(a1-3)[Man(a1-6)]Man(a1-6)[Man(a1-2)Man(a1-3)]Man(b1-4)GlcNAc(b1-4)GlcNAc
# Outline: as §1
# [12] = target: Man(a1-3)[Man(a1-6)]Man(a1-6)[Man(a1-3)]Man
# Outline: as §1
# Man(a1-6)Man = target: Man(a1-6)Man
# Outline: as §1
# [13] = target: Neu5Ac(a2-3)Gal(b1-4)GlcNAc(b1-3)Gal(b1-4)GlcNAc(b1-3)Gal(b1-4)GlcNAc(b1-2)Man(a1-3)[Neu5Ac(a2-3)Gal(b1-4)GlcNAc(b1-3)Gal(b1-4)GlcNAc(b1-3)Gal(b1-4)GlcNAc(b1-2)Man(a1-6)]GalNAc
# Outline: as §1
# [14] = target: Neu5Ac(a2-3)Gal(b1-4)GlcNAc(b1-3)Gal(b1-4)GlcNAc(b1-3)[Neu5Ac(a2-3)Gal(b1-4)GlcNAc(b1-3)Gal(b1-4)GlcNAc(b1-6)]GalNAc
# Outline: as §1
# [15] = target: Neu5Ac(a2-3)Gal(b1-4)GlcNAc(b1-3)[Neu5Ac(a2-3)Gal(b1-4)GlcNAc(b1-6)]GalNAc
# Outline: as §1
# [16] = target: Neu5Ac(a2-3)Gal(b1-4)GlcNAc(b1-6)[Gal(b1-3)]GalNAc
# Outline: as §1
# [17] = target: Neu5Ac(a2-3)Gal(b1-4)[Fuc(a1-3)]GlcNAc(b1-2)Man
# Outline: as §1
# [18] = target: Neu5Ac(a2-6)Gal(b1-3)GlcNAc(b1-3)[Gal(b1-4)GlcNAc(b1-6)]Gal(b1-4)Glc
# Outline: as §1
# [19] = target: Neu5Ac(a2-6)Gal(b1-4)GlcNAc
# Outline: as §1
# [20] = target: Neu5Ac(a2-6)Gal(b1-4)GlcNAc(b1-2)Man(a1-6)Man(b1-4)GlcNAc(b1-4)GlcNAc
# Outline: as §1
# [21] = target: Neu5Ac(a2-6)Gal(b1-4)GlcNAc(b1-3)Gal(b1-4)GlcNAc(b1-3)[Neu5Ac(a2-6)Gal(b1-4)GlcNAc(b1-3)Gal(b1-4)GlcNAc(b1-6)]GalNAc
# Outline: as §1
# [22] = target: Neu5Ac(a2-6)Gal(b1-4)GlcNAc(b1-3)Gal(b1-4)GlcNAc(b1-6)[Gal(b1-3)]GalNAc
# Outline: as §1
# [23] = target: Neu5Ac(a2-6)Gal(b1-4)GlcNAc(b1-6)[Gal(b1-3)GlcNAc(b1-3)]Gal(b1-4)Glc
# Outline: as §1
# Neu5Ac(a2-6)GalNAc = target: Neu5Ac(a2-6)GalNAc
# Outline: as §1
# [24] = target: Neu5Ac(a2-6)GalNAc(b1-4)GlcNAc
# Outline: as §1
# [25] = target: Neu5Ac(a2-6)GalNAc(b1-4)GlcNAc6S
# Outline: as §1
# [26] = target: Neu5Ac(a2-6)GlcNAc(b1-4)GlcNAc
# Outline: as §1
# [27] = target: Neu5Ac(a2-8)Neu5Ac(a2-3)Gal(b1-4)Glc
# Outline: as §1
binder,measurement,setting,value
Aap brpt (Staphylococcus epidermidis) (protein) VDGDPITSTEEIPFDKKREFDPNLAPGTEKVVQKGEPGTKTITTPTTKNPLTGEKVGEGEPTEKITKQPVDEIVHYGGEEIKTGHKDEFDPNAPKGSQTTQPGKPGVKNPDTGEVVTPPVDDVTKYGPVDGDPITSTEEIPFDKKREFDPNLAPGTEKVVQKGEPGTKTITTPTTKNPLTGEKVGEGEPTEKITKQPVDEIVHYGGEEIKPGHKDEFDPNAPKGSQEDVPGKPGVKNPDTGEVVTPPVDDVTKYGPVDGDSITSTEEIPFDKKREFDPNLAPGTEKVVQKGEPGTKTITTPTTKNPLTGEKVGEGEPTEKITKQPVDEIVHYGGEQIPQGHKDEFDPNAPVDSKTEVPGKPGVKNPDTGEVVTPPVDDVTKYGPVDGDSITSTEEIPFDKKREFDPNLAPGTEKVVQKGEPGTKTITTPTTKNPLTGEKVGEGKSTEKVTKQPVDEIVEYGPTK,glycan array binding signal (z-score),[1],-1.15
same,glycan array binding signal (z-score),[2],0.541
same,glycan array binding signal (z-score),[3],0.314
same,glycan array binding signal (z-score),[4],-0.222
same,glycan array binding signal (z-score),[5],-0.363
same,glycan array binding signal (z-score),[6],2.65
same,glycan array binding signal (z-score),[7],3.02
same,glycan array binding signal (z-score),[8],-1.51
same,glycan array binding signal (z-score),[9],-0.923
same,glycan array binding signal (z-score),[10],2.59
same,glycan array binding signal (z-score),[11],2.29
same,glycan array binding signal (z-score),[12],-1
same,glycan array binding signal (z-score),Man(a1-6)Man,1.21
same,glycan array binding signal (z-score),[13],1.19
same,glycan array binding signal (z-score),[14],0.565
same,glycan array binding signal (z-score),[15],0.328
same,glycan array binding signal (z-score),[16],-0.96
same,glycan array binding signal (z-score),[17],0.096
same,glycan array binding signal (z-score),[18],-0.86
same,glycan array binding signal (z-score),[19],-0.403
same,glycan array binding signal (z-score),[20],-0.15
same,glycan array binding signal (z-score),[21],2.85
same,glycan array binding signal (z-score),[22],2.73
same,glycan array binding signal (z-score),[23],0.258
same,glycan array binding signal (z-score),Neu5Ac(a2-6)GalNAc,1.84
same,glycan array binding signal (z-score),[24],0.115
same,glycan array binding signal (z-score),[25],-0.313
same,glycan array binding signal (z-score),[26],2.43
same,glycan array binding signal (z-score),[27],-0.002
